Common to all, as to test: NCI-60 one-dose screen, 48 h (100 = growth as untreated, 0 = no growth, -100 = all killed)
Conditions in all cases: 10 µM unless noted

Experiment [1] concerns T-47D breast.
Experiment [2] deals with BT-549 breast.
The test system of experiment [3] is MDA-MB-435 melanoma.
The subject of experiment [4] is SW-620 colon.
The subject of experiment [5] is MCF7 breast.
Experiment [6] deals with HCT-116 colon.
In experiment [7] the test system is HCC-2998 colon.
Experiment [8] concerns KM12 colon.

This is part of a sample that, as a whole, favours compounds with a hit. Of some 83,000 tested, about 20% had one in any assay.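 Assay: single dose, 48 h. Readout: percent growth (0 = no net growth; negative = cell death). Active: <10.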 Unmarked numbers belong to inactive results. Activity calls are given as the source filed them.

For `CC1CN(CCCOC(=O)Nc2ccc(Cl)cc2)CCN1C(C)(C)C` (configuration not stated), the growth in experiment [1] is 90%; in experiment [2], 101%; in experiment [3], 102%; in experiment [4] it was 110%; in experiment [5] it was 99%; in experiment [6] it was 100%. In addition, the growth was 101% in experiment [7] and 106% in experiment [8].

As to `COc1ccc(NC(=O)/C=C/c2ccc(Cl)c(Cl)c2)cn1`, the growth was 71% in experiment [1]; 67.1% in experiment [2]; 91.1% in experiment [3]; 104% in experiment [4]; 71.7% in experiment [5]; 84.8% in experiment [6]. Further, the values for the growth in experiment [7] and in experiment [8] were 118% and 78.2%, respectively.

Turning to `O=C1/C(=C\c2cccn2Cc2ccc(F)cc2)c2ccccc2N1c1c(Cl)cccc1Cl`, the growth in experiment [1] was 19%; in experiment [2], 95.6%; in experiment [3], 107%; in experiment [4] it was 92%; in experiment [5] it was 12.6%; in experiment [6], 70.8%. The figures for the growth in experiment [7] and in experiment [8] were 81.5% and 54.4%, respectively.

For `CCCCCc1c(C)[nH]c(/C=C2\N=C(c3ccc[nH]3)C=C2CC)c1C`, the growth in experiment [1] is -75% (active); in experiment [2] it was -96.6% (active); in experiment [3], -77.9% (active); in experiment [4], -92.6% (active); in experiment [5], -85.3% (active); in experiment [6], -95.4% (active). Besides, the growth in experiment [7] was -90.4% (active); in experiment [8], -91.4% (active).

Turning to `O=C(O)C1[S][Sb]([CH](C(=O)O)[CH](C(=O)O)[Sb]2[S]C(C(=O)O)C(C(=O)O)[S]2)[S]C1C(=O)O` (configuration not stated), the growth is 86.8% in experiment [1]; 63.8% in experiment [2]; 116% in experiment [3]; 103% in experiment [4]; 67.9% in experiment [5]; 100% in experiment [6]. Besides, the growth was 108% in experiment [7] and 100% in experiment [8].

Consider `Cc1ccc(O)c(Cc2ccccc2)c1`, for which the growth in experiment [1] was 101%; in experiment [2], 92.4%; in experiment [3], 107%; in experiment [4], 98.4%; in experiment [5] it was 114%; in experiment [6], 98%. Also, the values for the growth in experiment [7] and in experiment [8] were 102% and 103%, respectively.

On to `CCCCCCCCNC(C)C(O)c1ccc(SC(C)C)cc1` (configuration not stated), for which the growth in experiment [1] is 49.6%; in experiment [2] it was 59.9%; in experiment [3], -40.8% (active); in experiment [4], -63.6% (active); in experiment [5], 54%; in experiment [6] it was -96.9% (active). Also, the growth is -80.4% (active) in experiment [7] and -72.1% (active) in experiment [8].

Turning to `CC(=O)N(C)c1ccc(Nc2cc(C)[nH]c3ccc4ncnc4c23)cc1`, the growth in experiment [1] was 47.5%; in experiment [2], 61.6%; in experiment [3] it was 81.3%; in experiment [4], 45.5%; in experiment [5] it was 28.3%; in experiment [6], 19.2%. Besides, the growth in experiment [7] is 26.9%; in experiment [8], 67.6%.

`COc1cc(C(=O)/C=C/c2cn(-c3ccccc3)nc2-c2cccc(Nc3ccnc4cc(Cl)ccc34)c2)cc(OC)c1OC`: the growth is 95.4% in experiment [1]; 93.3% in experiment [2]; 66.9% in experiment [3]; 99.1% in experiment [4]; 71.2% in experiment [5]; 68.1% in experiment [6]. The growth was 108% in experiment [7] and 93.5% in experiment [8].

For the compound `Cc1cc(C)c2c(n1)sc1c(Nc3ccc(Cl)cc3Cl)ncnc12`, the growth in experiment [1] is 36.8%; in experiment [2], 44%; in experiment [3], 36%; in experiment [4], 44.6%; in experiment [5], 19.8%; in experiment [6], 24.9%. In addition, the growth in experiment [7] was 58.6%; in experiment [8], 49.8%.

For the compound `COc1ccc(C(=O)C(C#N)c2cc(OC)c(OC)c(OC)c2)cc1` (configuration not stated), the growth in experiment [1] is 98.3%; in experiment [2] it was 98.3%; in experiment [3], 101%; in experiment [4], 107%; in experiment [5], 99.6%; in experiment [6], 97.5%. In addition, the growth in experiment [7] is 100%; in experiment [8] it was 115%.

For the compound `Cc1cc(NC(=O)C2c3ccccc3C(=O)N(CC(C)C)C2c2cccs2)no1` (configuration not stated), the growth is 23.9% in experiment [1]; -4.46% (active) in experiment [2]; -43.8% (active) in experiment [3]; -57% (active) in experiment [4]; 10.4% in experiment [5]; 0.136% (active) in experiment [6]. The growth in experiment [7] was -45.5% (active); in experiment [8], 86.8%.

For the compound `COc1ccc(/C=C(/C(=O)N2CCN(c3ccccc3)CC2)c2cc(OC)c(OC)c(OC)c2)cc1O`, the growth was 68.4% in experiment [1]; 8.46% (active) in experiment [2]; -52.8% (active) in experiment [3]; 24.1% in experiment [4]; 19% in experiment [5]; 6.78% (active) in experiment [6]. The growth is 28.6% in experiment [7] and 9.6% (active) in experiment [8].

In the case of `C=C1NC(=O)C(C(C)CC)NC(=O)C2CSCC(NC(=O)CCC(=O)O)C(=O)NC(Cc3ccccc3)C(=O)NC(C)C(=O)NC(CC(C)CC)C(=O)NC(C(=O)NC(Cc3ccccc3)C(=O)N3CCCC3C(=O)N2)C(C)OC(=O)C(CO)NC(=O)C(C(O)COC)N(C)C(=O)C(C(C)C)NC(=O)C(CC(C)CC)NC1=O` (configuration not stated), the growth was 60.2% [6 µM] in experiment [1]; 7.87% [6 µM] (active) in experiment [2]; -34.8% [6 µM] (active) in experiment [3]; 21.2% [6 µM] in experiment [4]; 16.9% [6 µM] in experiment [5]; 6.69% [6 µM] (active) in experiment [6]. Moreover, the growth in experiment [7] is 12.3% [6 µM]; in experiment [8], 2.09% [6 µM] (active).
